Assay results: the supplement of paper PMC8728848
Shown is part of a subset that was picked to be rich in the strongest signals.

What was measured:
Assay in all cases: glycan array binding signal (z-score within array); higher = stronger binding
Conditions in all cases: glycan notation: IUPAC condensed, linker removed
[1] = target: Fuc(a1-2)Gal(b1-3)GlcNAc(b1-3)[Neu5Ac(a2-6)Gal(b1-4)GlcNAc(b1-6)]Gal(b1-4)Glc
Method in brief: (§1)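 The binding signal is a Z-score computed within each array and averaged over linkers. Arrays of the same protein sequence at different concentrations or buffers were also averaged together. Data originate from 3228 arrays in the Consortium for Functional Glycomics database, kept only where the protein sequence was available.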

[2] = target: Fuc(a1-2)Gal(b1-4)GlcNAc(b1-2)Man
Method in brief: as §1

[3] = target: Fuc(a1-2)Gal(b1-4)GlcNAc(b1-3)Gal(b1-4)GlcNAc
Method in brief: as §1

[4] = target: Fuc(a1-2)Gal(b1-4)[Fuc(a1-3)]GlcNAc
Method in brief: as §1

[5] = target: Fuc(a1-2)Gal6S(b1-3)GlcNAc
Method in brief: as §1

[6] = target: Fuc(a1-2)Gal6S(b1-3)GlcNAc6S
Method in brief: as §1

[7] = target: Fuc(a1-2)[Gal(a1-3)]Gal(b1-4)Glc
Method in brief: as §1

[8] = target: Fuc(a1-2)[Gal(a1-3)]Gal(b1-4)GlcNAc(b1-3)[Fuc(a1-2)[Gal(a1-3)]Gal(b1-4)GlcNAc(b1-6)]GalNAc
Method in brief: as §1

[9] = target: Fuc(a1-2)[GalNAc(a1-3)]Gal(b1-4)GlcNAc(b1-3)Gal(b1-4)GlcNAc
Method in brief: as §1

[10] = target: Fuc(a1-2)[GalNAc(b1-3)]Gal
Method in brief: as §1

[11] = target: Fuc(a1-3)[Gal(b1-4)]GlcNAc(b1-3)Gal(b1-3)[Fuc(a1-4)]GlcNAc
Method in brief: as §1

Gal(b1-2)Gal = target: Gal(b1-2)Gal
Method in brief: as §1

[12] = target: Gal(b1-3)GalNAc(a1-3)[Fuc(a1-2)]Gal(b1-4)Glc
Method in brief: as §1

[13] = target: Gal(b1-3)GlcNAc(b1-3)Gal(b1-4)GlcNAc(b1-3)Gal(b1-4)GlcNAc(b1-2)[Gal(b1-3)GlcNAc(b1-3)Gal(b1-4)GlcNAc(b1-3)Gal(b1-4)GlcNAc(b1-6)]Man(a1-6)[Gal(b1-3)GlcNAc(b1-3)Gal(b1-4)GlcNAc(b1-3)Gal(b1-4)GlcNAc(b1-2)Man(a1-3)]Man(b1-4)GlcNAc(b1-4)[Fuc(a1-6)]GlcNAc
Method in brief: as §1

[14] = target: Gal(b1-3)GlcNAc(b1-3)Gal(b1-4)[Fuc(a1-3)]GlcNAc
Method in brief: as §1

[15] = target: Gal(b1-3)[Fuc(a1-4)]GlcNAc(b1-3)Gal(b1-4)[Fuc(a1-3)]GlcNAc
Method in brief: as §1

Gal(b1-4)Gal = target: Gal(b1-4)Gal
Method in brief: as §1

[16] = target: Gal(b1-4)GalNAc(b1-3)[Fuc(a1-2)]Gal(b1-4)GlcNAc
Method in brief: as §1

Gal(b1-4)Glc = target: Gal(b1-4)Glc
Method in brief: as §1

Gal(b1-4)GlcNAc(b1-2)Man = target: Gal(b1-4)GlcNAc(b1-2)Man
Method in brief: as §1

[17] = target: Gal(b1-4)GlcNAc(b1-2)Man(a1-3)[Gal(b1-4)GlcNAc(b1-2)Man(a1-6)][Gal(b1-4)GlcNAc(b1-4)]Man(b1-4)GlcNAc(b1-4)[Fuc(a1-6)]GlcNAc
Method in brief: as §1

[18] = target: Gal(b1-4)GlcNAc(b1-2)Man(a1-3)[Man(a1-6)]Man(b1-4)GlcNAc(b1-4)GlcNAc
Method in brief: as §1

[19] = target: Gal(b1-4)GlcNAc(b1-2)[Gal(b1-4)GlcNAc(b1-4)]Man(a1-3)[Gal(b1-4)GlcNAc(b1-2)Man(a1-6)]Man(b1-4)GlcNAc(b1-4)GlcNAc
Method in brief: as §1

[20] = target: Gal(b1-4)GlcNAc(b1-2)[Gal(b1-4)GlcNAc(b1-4)]Man(a1-3)[GlcNAc(b1-4)][Gal(b1-4)GlcNAc(b1-2)[Gal(b1-4)GlcNAc(b1-6)]Man(a1-6)]Man(b1-4)GlcNAc(b1-4)GlcNAc
Method in brief: as §1

[21] = target: Gal(b1-4)GlcNAc(b1-3)Gal(b1-4)GlcNAc(b1-2)Man(a1-3)[Gal(b1-4)GlcNAc(b1-3)Gal(b1-4)GlcNAc(b1-2)Man(a1-6)]Man(b1-4)GlcNAc(b1-4)[Fuc(a1-6)]GlcNAc
Method in brief: as §1

[22] = target: Gal(b1-4)GlcNAc(b1-3)Gal(b1-4)GlcNAc(b1-2)[Gal(b1-4)GlcNAc(b1-3)Gal(b1-4)GlcNAc(b1-6)]Man(a1-6)[Gal(b1-4)GlcNAc(b1-3)Gal(b1-4)GlcNAc(b1-2)Man(a1-3)]Man(b1-4)GlcNAc(b1-4)GlcNAc
Method in brief: as §1

[23] = target: Gal(b1-4)GlcNAc(b1-3)Gal(b1-4)GlcNAc(b1-3)Gal(b1-4)GlcNAc
Method in brief: as §1

[24] = target: Gal(b1-4)GlcNAc(b1-6)GalNAc
Method in brief: as §1

Gal6S(b1-4)GlcNAc6S = target: Gal6S(b1-4)GlcNAc6S
Method in brief: as §1

GalNAc(b1-4)GlcNAc6S = target: GalNAc(b1-4)GlcNAc6S
Method in brief: as §1

[25] = target: GlcNAc(b1-2)Man(a1-3)[GlcNAc(b1-2)Man(a1-6)]Man(b1-4)GlcNAc(b1-4)[Fuc(a1-6)]GlcNAc
Method in brief: as §1

[26] = target: GlcNAc(b1-2)[GlcNAc(b1-6)]Man(a1-6)[GlcNAc(b1-2)Man(a1-3)]Man(b1-4)GlcNAc(b1-4)GlcNAc
Method in brief: as §1

[27] = target: GlcNAc(b1-2)[GlcNAc(b1-6)]Man(a1-6)[GlcNAc(b1-2)Man(a1-3)]Man(b1-4)GlcNAc(b1-4)[Fuc(a1-6)]GlcNAc
Method in brief: as §1

[28] = target: GlcNAc(b1-3)Gal(b1-4)GlcNAc(b1-3)Gal(b1-4)GlcNAc
Method in brief: as §1

[29] = target: GlcNAc(b1-3)Gal(b1-4)GlcNAc(b1-3)Gal(b1-4)GlcNAc(b1-2)[GlcNAc(b1-3)Gal(b1-4)GlcNAc(b1-3)Gal(b1-4)GlcNAc(b1-6)]Man(a1-6)[GlcNAc(b1-3)Gal(b1-4)GlcNAc(b1-3)Gal(b1-4)GlcNAc(b1-2)Man(a1-3)]Man(b1-4)GlcNAc(b1-4)[Fuc(a1-6)]GlcNAc
Method in brief: as §1

[30] = target: GlcNAc(b1-3)Gal(b1-4)GlcNAc(b1-3)Gal(b1-4)GlcNAc(b1-3)Gal(b1-4)GlcNAc(b1-2)Man(a1-3)[GlcNAc(b1-3)Gal(b1-4)GlcNAc(b1-3)Gal(b1-4)GlcNAc(b1-3)Gal(b1-4)GlcNAc(b1-2)Man(a1-6)]Man(b1-4)GlcNAc(b1-4)GlcNAc
Method in brief: as §1

[31] = target: GlcNAc(b1-3)Gal(b1-4)GlcNAc(b1-6)[GlcNAc(b1-3)]Gal(b1-4)GlcNAc
Method in brief: as §1

[32] = target: GlcNAc(b1-4)GlcNAc(b1-4)GlcNAc
Method in brief: as §1

[33] = target: Man(a1-2)Man(a1-6)[Man(a1-3)]Man(a1-6)[Man(a1-2)Man(a1-2)Man(a1-3)]Man(b1-4)GlcNAc(b1-4)GlcNAc
Method in brief: as §1

[34] = target: Man(a1-3)[Man(a1-6)]Man(a1-6)[Man(a1-2)Man(a1-3)]Man(b1-4)GlcNAc(b1-4)GlcNAc
Method in brief: as §1

Man(b1-4)GlcNAc = target: Man(b1-4)GlcNAc
Method in brief: as §1

[35] = target: Neu5Ac(a2-3)Gal(b1-3)GlcNAc(b1-2)Man
Method in brief: as §1

[36] = target: Neu5Ac(a2-3)Gal(b1-3)[Fuc(a1-4)]GlcNAc
Method in brief: as §1

[37] = target: Neu5Ac(a2-3)Gal(b1-3)[Fuc(a1-4)]GlcNAc(b1-3)Gal(b1-4)[Fuc(a1-3)]GlcNAc
Method in brief: as §1

[38] = target: Neu5Ac(a2-3)Gal(b1-4)GlcNAc(b1-3)Gal
Method in brief: as §1

[39] = target: Neu5Ac(a2-3)Gal(b1-4)GlcNAc(b1-6)[Gal(b1-3)]GalNAc
Method in brief: as §1

Neu5Ac(a2-6)Gal(b1-4)Glc = target: Neu5Ac(a2-6)Gal(b1-4)Glc
Method in brief: as §1

[40] = target: Neu5Ac(a2-6)Gal(b1-4)GlcNAc(b1-2)Man(a1-3)[Man(a1-6)]Man(b1-4)GlcNAc(b1-4)GlcNAc
Method in brief: as §1

[41] = target: Neu5Ac(a2-6)Gal(b1-4)GlcNAc(b1-2)Man(a1-6)[Gal(b1-4)GlcNAc(b1-2)Man(a1-3)]Man(b1-4)GlcNAc(b1-4)GlcNAc
Method in brief: as §1

[42] = target: Neu5Ac(a2-6)Gal(b1-4)GlcNAc(b1-3)Gal(b1-4)GlcNAc
Method in brief: as §1

[43] = target: Neu5Ac(a2-6)Gal(b1-4)GlcNAc(b1-3)Gal(b1-4)GlcNAc(b1-3)GalNAc
Method in brief: as §1

[44] = target: Neu5Ac(a2-8)Neu5Ac(a2-3)Gal(b1-3)GalNAc(b1-4)[Neu5Ac(a2-3)]Gal(b1-4)Glc
Method in brief: as §1

[45] = target: Neu5Ac9Ac(a2-3)Gal(b1-4)GlcNAc
Method in brief: as §1

[46] = target: Neu5Gc(a2-3)Gal(b1-3)GlcNAc
Method in brief: as §1

[47] = target: Neu5Gc(a2-3)Gal(b1-4)GlcNAc(b1-3)Gal(b1-4)GlcNAc(b1-2)Man(a1-3)[Neu5Gc(a2-3)Gal(b1-4)GlcNAc(b1-3)Gal(b1-4)GlcNAc(b1-2)Man(a1-6)]Man(b1-4)GlcNAc(b1-4)GlcNAc
Method in brief: as §1

[48] = target: Neu5Gc(a2-3)Gal(b1-4)[Fuc(a1-3)]GlcNAc
Method in brief: as §1

B1: Mermaid2 (Stilbonema majum) (protein)
chain: MGSSHHHHHHSSGLVPRGSHMAASGWLRSPQGTVVKLYRRSLSWSKADEFCKDVDGRLVVDRTADMHLFLIKNVLKEKKSRVWVGLRRTAPHSRTWIWSDGTRQNEDDLNTNLWLRDEPNDAAGEEECALFMYSPWEKAWGLNDYLCRGGCRSYQFICEKGIR
glycan array binding signal (z-score) [1]: 0.333 | glycan array binding signal (z-score) [2]: 1.76 | glycan array binding signal (z-score) [3]: -0.575 | glycan array binding signal (z-score) [4]: 0.558 | glycan array binding signal (z-score) [5]: -0.388 | glycan array binding signal (z-score) [6]: 4.48 | glycan array binding signal (z-score) [7]: -0.23 | glycan array binding signal (z-score) [8]: -0.477 | glycan array binding signal (z-score) [9]: -0.302 | glycan array binding signal (z-score) [10]: -0.551 | glycan array binding signal (z-score) [11]: -0.144 | glycan array binding signal (z-score) (Gal(b1-2)Gal): -0.539 | glycan array binding signal (z-score) [12]: 3.31 | glycan array binding signal (z-score) [13]: 4.69 | glycan array binding signal (z-score) [14]: -0.471 | glycan array binding signal (z-score) [15]: -0.152 | glycan array binding signal (z-score) (Gal(b1-4)Gal): 6.71 | glycan array binding signal (z-score) [16]: 0.467 | glycan array binding signal (z-score) (Gal(b1-4)Glc): -0.205 | glycan array binding signal (z-score) (Gal(b1-4)GlcNAc(b1-2)Man): 1.07 | glycan array binding signal (z-score) [17]: -0.652 | glycan array binding signal (z-score) [18]: 3.75 | glycan array binding signal (z-score) [19]: 0.034 | glycan array binding signal (z-score) [20]: -0.17 | glycan array binding signal (z-score) [21]: -0.278 | glycan array binding signal (z-score) [22]: 5.21 | glycan array binding signal (z-score) [23]: 0.308 | glycan array binding signal (z-score) [24]: -0.317 | glycan array binding signal (z-score) (Gal6S(b1-4)GlcNAc6S): -0.12 | glycan array binding signal (z-score) (GalNAc(b1-4)GlcNAc6S): 4.64 | glycan array binding signal (z-score) [25]: 0.316 | glycan array binding signal (z-score) [26]: -0.776 | glycan array binding signal (z-score) [27]: -0.217 | glycan array binding signal (z-score) [28]: -0.357 | glycan array binding signal (z-score) [29]: 0.522 | glycan array binding signal (z-score) [30]: -0.346 | glycan array binding signal (z-score) [31]: -0.719 | glycan array binding signal (z-score) [32]: 0.454 | glycan array binding signal (z-score) [33]: -0.4 | glycan array binding signal (z-score) [34]: 0.111 | glycan array binding signal (z-score) (Man(b1-4)GlcNAc): 5.41 | glycan array binding signal (z-score) [35]: -0.619 | glycan array binding signal (z-score) [36]: -0.173 | glycan array binding signal (z-score) [37]: 3.06 | glycan array binding signal (z-score) [38]: -0.777 | glycan array binding signal (z-score) [39]: 6.1 | glycan array binding signal (z-score) (Neu5Ac(a2-6)Gal(b1-4)Glc): -0.397 | glycan array binding signal (z-score) [40]: -0.03 | glycan array binding signal (z-score) [41]: -0.551 | glycan array binding signal (z-score) [42]: -0.49 | glycan array binding signal (z-score) [43]: -0.709 | glycan array binding signal (z-score) [44]: -0.435 | glycan array binding signal (z-score) [45]: -0.505 | glycan array binding signal (z-score) [46]: -0.34 | glycan array binding signal (z-score) [47]: -0.883 | glycan array binding signal (z-score) [48]: 3.71
